Compounds with a hit are over-represented: about 21% of the library has one in this group of screens.
Shiga toxin inh – Shiga toxin inhibition; Vero cells, Shiga toxin protein synthesis inhibition reporter; inhibition, % at 38.7 µM; 290,000 compounds, 9.2% hits; in the data active means inhibition mostly above about 28%, no sharp cut-off; inactive means mostly below about 43%; further: 0% is about no effect
Cycloheximide cs – counter-screen hit for Shiga toxin inhibitors, cycloheximide; cell reporter, cycloheximide protein synthesis inhibition counterscreen; max response, %; 300,000 compounds, 12% hits; in the data active means max response mostly above about 13%, no sharp cut-off; inactive means mostly below about 14%; further: read at 38.3 µM for the half of the compounds with a filed dose; 0% is about no effect
Pf growth 96h – inhibits malaria parasite growth, 96 h; P. falciparum luciferase reporter growth, 96 h; Potency, µM (titrated, usually from 28.7 µM), without a hit: top-dose activity change, negative = inhibition, usual class: inhibitors; 320,000 compounds, 6.9% hits; further: potency means the concentration at half of the fitted maximal effect; on the % scale 0 is the no-effect control and ±100 the full control effect
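P. falciparum expressing integrated firefly luciferase, in erythrocytes at 2% hematocrit, 0.05% parasitemia, incubated with compounds 96 h at 37 C, 5% CO2. Growth inhibition read as loss of luminescence; two-generation exposure targets delayed-death apicoplast inhibitors.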
Pf growth 48h – P. falciparum growth inhibition at 48 hours (one generation) | P. falciparum luciferase growth in erythrocytes, 48 h | Potency, µM (top dose mostly 28.7 µM), for inactives: at the top dose activity change, negative = inhibition, usual class: inhibitors | 310,000 compounds, 5.9% hits | AID 504832; further: potency means the concentration at half of the fitted maximal effect; on the % scale 0 is the no-effect control and ±100 the full control effect
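Growth was read as firefly luciferase luminescence after a 48 h, 37 C, 5% CO2 exposure of compounds to reporter-bearing P. falciparum cultures (0.1% parasitemia, 2% hematocrit final) in Albumax-supplemented RPMI 1640.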
Active calls of the source: *; i = inactive; ? = inconclusive; nt = no result shown; ! = a repeat was not active. Unless noted, the call rests on the fitted dose curve; in most records, active means well fitted inhibition curve with a large enough effect; inconclusive means small, poorly fitted or top-dose-only effect, or another doubt; inactive means no such curve, though single readings can be large or run the other way.

SMILES	Shiga toxin inh	Cycloheximide cs	Pf growth 96h	Pf growth 48h
O=C(C1=C[C@H](c2csc3ccccc23)C[C@H](OCCCCO)O1)N1CCN(Cc2ccc3c(c2)OCO3)CC1	-11	11	1.5µM*	2.3µM*
Cc1cccc(C(=O)Nc2ccc(C(=O)Nc3ccc(O)cc3)cc2)c1	-8	-2	?	-28%
CCC(C)NC(=O)C1CC(c2cccc(OC)c2)=NO1 (stereo unspecified)	14	-4	10µM*	9%
COC(=O)C1=C(c2ccc(Cl)c(C(F)(F)F)c2)C[C@@H]2CC[C@H]1N2C(=O)NCc1cc(C)oc1C(F)(F)F	nt	nt	?	7.4µM*
Oc1c(Cl)cc(Cl)cc1/C=N/Nc1ncc(Br)cn1	-3	6	15µM*	0.093µM*
CCOC(=O)Cc1csc(NC(=O)c2c(O)c3ccccc3n(CCC(C)C)c2=O)n1	-4	-2	-18%	?
O=c1ncccn1[C@@H]1O[C@H](CO)[C@@H](O)[C@H]1O	-7	7	nt	nt
COc1ccccc1NC(=O)C(C)Sc1nc(-c2ccccc2)cn1N (stereo unspecified)	nt	nt	-30%	?
CCCN(C(=O)COC(=O)CCOc1ccccc1)c1c(N)n(Cc2ccccc2)c(=O)[nH]c1=O	nt	nt	?	26%
CC(C)(C)C(O)C(Cc1ccccc1Cl)n1cncn1 (stereo unspecified)	3	-3	?	?
COc1ccc(O)c(C(=O)c2coc(=N)c(C(=O)Nc3ccc(SC(F)F)cc3)c2)c1	5	20	2.3µM*	?
COc1ccccc1/C=C/C(=O)NCc1ccccn1	16	10	14%	13%
Nc1cc(N)nc(SCC(=O)Nc2ccc3c(c2)OCCCO3)n1	41	23*	nt	42%
O=C(Nc1ccccc1)N(C1=NCCCCS1)c1ccccc1	56	24*	nt	36%
O=C(Cc1cnc2ncnn2c1)N1CCc2c([nH]c3ccccc23)C1c1ccccn1 (stereo unspecified)	-10	4	16%	0%
COC(=O)C(CC(=O)c1ccc(Br)cc1)n1cccn1 (stereo unspecified)	-5	-2	-29%	-2%
COCCN(CCOC)S(=O)(=O)c1ccc(C(=O)Nc2sc3c(c2C(N)=O)CCCCC3)cc1	63*	33*	212%	73%
COc1ccccc1Nc1nc(C)cs1	85*!	22*!	?	12%
O=C(O)c1ccc(CSc2ccccn2)cc1	-4	0	12%	1%
C/C(CC(=O)Nc1c(C)cc(C)cc1C)=N\NC(=O)c1cnccn1	23	50*	?	0%
Cc1cccc(C(=O)Nc2cccc(-c3ccc4nncn4n3)c2)c1	-6	4	0%	8%
Nc1c(C(=O)NCc2ccco2)c2nc3ccccc3nc2n1CCc1ccccc1	17	8	-100%	?
O=C(COC(=O)c1cc(S(=O)(=O)N2CCOCC2)cs1)c1ccccc1	0	7	9.3µM*	19%
O=C(C1=C[C@H](c2csc3ccccc23)C[C@H](OCCCCO)O1)N1CCN(Cc2ccccc2)CC1	-1	-2	2.3µM*	3.7µM*
COC(C(=O)Nc1ccnn1C1CCN(C(=O)c2ccc(C)cc2)CC1)c1ccccc1 (stereo unspecified)	-4	0	11%	-19%
SMILES	Shiga toxin inh	Cycloheximide cs	Pf growth 96h	Pf growth 48h
CN(C)c1nc2ccc(OCCN3CCCCC3)cc2s1	57	42*	47%	67%
COc1ccccc1CNc1cc(-c2ccccc2)ccc1OC	-9	6	9.3µM*	?
Cc1cc2nc(N)sc2cc1[N+](=O)[O-]	27	20	52%	35%
Cc1nc(N)sc1-c1csc(Nc2ncccn2)n1	42*	44*	34%	100%
O=C(O)c1cc2nc(-c3ccccc3)cc(-c3ccccc3)n2n1	13	6	?	?
CCNC(=S)N(CCCO)Cc1cc2cc3c(cc2[nH]c1=O)OCCO3	-19	1	?	50%
COc1ccccc1-c1ccc(Nc2cccc(C(F)(F)F)c2)nn1	14	15*	-2%	37%
Cc1ccc([C@@H]2CC=C(C(=O)O)[C@H](c3ccc(F)cc3)N2S(=O)(=O)c2ccc(C)cc2)cc1	nt	nt	78%	32%
COC(=O)C1C(O)C(C)C(O)C(C)(O)/C=C\C=C(/C)C(=O)Nc2c(C)c(OC(C)=O)c3c(c2O)C(=O)C(C)=C2OCOC(=C23)/C(C)=C/C(C)(O)C(O)C(C)C1O (stereo unspecified)	2	1	?	2.9µM*
Cc1cc(N2C(=O)C3CCC(c4ccccc4)CC3C2=O)no1 (stereo unspecified)	-6	0	-3%	-3%
Cc1cccc(C(=O)OCC(=O)NCCCc2ccccc2)c1O	-5	-2	8%	nt
CCOC(=O)Cc1csc(NC(=O)c2csc3c2CCCC3)n1	78	29	nt	?
Cc1ccsc1C(=O)N1CCCC(CO)(Cc2ccccc2)C1 (stereo unspecified)	38	22*	?	3%
CC(=O)c1cc(C(C)=O)c(C)nc1C	-9	15	1.9µM*	5%
COCCN(CC(=O)Nc1cccc(S(=O)(=O)N2CCCC2)c1)Cc1nc2ccccc2c(=O)[nH]1	nt	nt	?	10µM*
O=S(=O)(NCC1CCCO1)c1ccc(S(=O)(=O)N(Cc2ccc(F)cc2)Cc2ccco2)cc1 (stereo unspecified)	12	5	6%	?
NC(=O)C1(N2CCCCC2)CCN(Cc2ccc(Br)cc2)CC1	13	26*	4%	-10%
CC(C(=O)N1CCc2ccccc21)N1CCN(S(=O)(=O)c2cccc(C(F)(F)F)c2)CC1 (stereo unspecified)	nt	nt	13µM*	12µM*
CCn1cc(S(=O)(=O)N2CCCC2)cn1	-25	-2	-2%	10%
CCN1CCN(S(=O)(=O)c2ccc(Cl)c(C(=O)N(CC)CC(=O)Nc3ccc(OC)cc3)c2)CC1	-7	-4	13µM*	-13%
O=C(Nc1ccc2c(c1)OCO2)Nc1ccc(F)cc1F	87*	65*	?	90%
Clc1ccc(-c2csc(N3CCCCCC3)n2)cc1	57	22*	?	108%
COc1cccc(-n2c(CN3CCN(Cc4ccccc4)CC3)nc3ccc([N+](=O)[O-])cc3c2=O)c1	-11	-2	-16%	12µM*
CCOC(=O)C1=C(C)Nc2ccccc2N=C1NC(=O)c1ccc(Cl)c(S(=O)(=O)N2CCCC2)c1	-16	-3	?	?
Cn1cccc1/C=N/N1CCN(c2ccccc2)CC1	130*	41*	56%	0%
SMILES	Shiga toxin inh	Cycloheximide cs	Pf growth 96h	Pf growth 48h
CCCC(=O)Nc1sc2c(c1C#N)CCCCC2	47*	37*	7%	101%
COC(=O)c1ccc(C(=S)N2CCCCC2)cc1	6	-2	?	10%
COc1cc(C(=O)NCCc2ncccc2C)ccc1OC1CCN(C(C)=O)CC1	12	2	7%	9.3µM*
S=C(Nc1ccc(Nc2ccccc2)cc1)NC1CCCCCC1	-9	-2	-7%	-18%
CSc1ccc(CN(C)C(=O)C(c2ccccc2)c2ccccc2)cc1	-2	-1	?	8.3µM*
CC1CCCN(C(=O)c2cc3ccccc3cc2O)C1 (stereo unspecified)	23	1	?	?
O=C(N/N=C(\c1ccccc1)c1cccnc1)c1ccc(O)cc1	18	8	2%	0%
CCc1cc(-c2oncc2-c2ccc(OC)cc2)c(O)cc1OC	-3	-7	nt	nt
CCN(CC)S(=O)(=O)c1cccc(NC(=O)CN2C(=O)NC3(CCOc4ccccc43)C2=O)c1 (stereo unspecified)	nt	nt	?	-12%

Assay outcomes from PubChem BioAssay.
